# Laboratory results taken from ChEMBL document CHEMBL3988442, “University of Dundee, Small-Polar-MMV Screening Library” (2021).
# For some assays here: Measured potencies and affinities stand elsewhere.
# What was measured:
# Parameters in all cases: scale not given: direction of the effect not stated beside the values
# [1] = molecular target: Protein translocase subunit SecA (Escherichia coli (strain K12)) (UniProt P10408); assay: Assay to Identify E. coli SecA ATPase Inhibitors; format: functional; conditions: 30 µM
# Chain of Protein translocase subunit SecA (Escherichia coli (strain K12)) (P10408 whole entry): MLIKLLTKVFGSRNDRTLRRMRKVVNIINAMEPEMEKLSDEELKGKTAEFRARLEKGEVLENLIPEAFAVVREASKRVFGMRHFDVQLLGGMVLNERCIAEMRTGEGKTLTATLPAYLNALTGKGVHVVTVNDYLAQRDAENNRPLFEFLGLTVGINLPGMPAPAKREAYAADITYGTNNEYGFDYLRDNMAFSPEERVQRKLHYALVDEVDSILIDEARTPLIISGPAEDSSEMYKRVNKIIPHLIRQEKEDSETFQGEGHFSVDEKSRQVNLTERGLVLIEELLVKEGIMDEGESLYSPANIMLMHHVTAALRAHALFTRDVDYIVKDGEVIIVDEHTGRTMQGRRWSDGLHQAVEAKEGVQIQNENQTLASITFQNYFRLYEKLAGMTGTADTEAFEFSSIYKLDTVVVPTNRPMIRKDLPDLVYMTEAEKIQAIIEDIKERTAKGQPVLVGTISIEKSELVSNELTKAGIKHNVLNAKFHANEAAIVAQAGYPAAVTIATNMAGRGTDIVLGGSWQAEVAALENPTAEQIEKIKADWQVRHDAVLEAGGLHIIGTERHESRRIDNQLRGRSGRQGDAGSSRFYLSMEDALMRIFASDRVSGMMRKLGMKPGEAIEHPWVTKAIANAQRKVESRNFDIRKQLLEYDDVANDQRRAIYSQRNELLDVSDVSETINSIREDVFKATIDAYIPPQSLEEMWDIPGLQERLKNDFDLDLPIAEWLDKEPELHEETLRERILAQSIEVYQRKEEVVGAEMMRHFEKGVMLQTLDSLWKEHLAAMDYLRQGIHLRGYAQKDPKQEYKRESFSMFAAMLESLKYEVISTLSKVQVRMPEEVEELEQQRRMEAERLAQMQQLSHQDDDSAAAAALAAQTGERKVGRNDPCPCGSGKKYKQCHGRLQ
# [2] = molecular target: T1, Ubiquitin-activating enzyme e1, putative (Leishmania donovani (strain BPK282A1)) (UniProt E9BSI1); assay: Leishmania donovani Ubiquitin Activating Enzyme (LdE1); format: functional; conditions: 30 µM
# T1 sequence (whole entry): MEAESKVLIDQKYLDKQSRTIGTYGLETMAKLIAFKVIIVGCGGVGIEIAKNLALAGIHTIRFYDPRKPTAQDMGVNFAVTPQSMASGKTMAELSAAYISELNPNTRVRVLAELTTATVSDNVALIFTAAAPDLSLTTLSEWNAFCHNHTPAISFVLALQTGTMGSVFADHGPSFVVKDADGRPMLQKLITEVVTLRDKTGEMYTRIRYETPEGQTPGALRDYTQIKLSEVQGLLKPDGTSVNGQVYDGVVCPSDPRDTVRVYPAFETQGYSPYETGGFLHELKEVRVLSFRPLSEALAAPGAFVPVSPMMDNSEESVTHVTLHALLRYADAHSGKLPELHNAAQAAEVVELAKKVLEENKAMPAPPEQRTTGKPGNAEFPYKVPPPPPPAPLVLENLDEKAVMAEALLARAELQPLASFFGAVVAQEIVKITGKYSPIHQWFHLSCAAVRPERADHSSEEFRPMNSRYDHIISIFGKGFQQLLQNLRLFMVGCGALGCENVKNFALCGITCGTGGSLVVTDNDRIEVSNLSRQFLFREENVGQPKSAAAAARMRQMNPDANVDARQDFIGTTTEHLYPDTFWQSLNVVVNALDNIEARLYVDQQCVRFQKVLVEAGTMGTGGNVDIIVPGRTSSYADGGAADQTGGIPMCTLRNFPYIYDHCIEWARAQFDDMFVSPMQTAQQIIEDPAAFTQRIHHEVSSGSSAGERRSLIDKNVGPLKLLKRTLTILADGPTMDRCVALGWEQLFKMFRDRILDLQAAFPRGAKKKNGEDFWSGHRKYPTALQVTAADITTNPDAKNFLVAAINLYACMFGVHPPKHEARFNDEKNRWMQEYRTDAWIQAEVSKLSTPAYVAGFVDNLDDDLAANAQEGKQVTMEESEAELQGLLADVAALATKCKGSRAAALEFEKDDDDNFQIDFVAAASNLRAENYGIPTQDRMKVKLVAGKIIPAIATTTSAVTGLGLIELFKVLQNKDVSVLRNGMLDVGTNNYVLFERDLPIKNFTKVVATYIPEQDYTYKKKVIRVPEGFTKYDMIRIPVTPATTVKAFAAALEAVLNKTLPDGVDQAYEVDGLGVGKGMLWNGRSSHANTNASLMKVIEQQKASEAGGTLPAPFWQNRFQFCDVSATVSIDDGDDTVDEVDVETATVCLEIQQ
# [3] = molecular target: AMP-activated protein kinase, AMPK (Homo sapiens) (UniProt P54646+O43741+P54619+Q9UGJ0+Q9Y478+Q13131+Q9UGI9); assay: AMP-dependent Kinase enzyme assay. An in vitro enzyme assay that detects ADP turnover that is directly proportional to AMPK activity. This uses naive AMPK that is activated during the assay with MK-8722; format: functional; conditions: 30 µM
# [4] = molecular target: Sialic acid-binding Ig-like lectin 9 (Homo sapiens) (UniProt Q9Y336); assay: Hs-Siglec9 ALPHAscreen SOP 20170721; conditions: 10 µM
# Chain of Sialic acid-binding Ig-like lectin 9 (Homo sapiens) (Q9Y336 whole entry): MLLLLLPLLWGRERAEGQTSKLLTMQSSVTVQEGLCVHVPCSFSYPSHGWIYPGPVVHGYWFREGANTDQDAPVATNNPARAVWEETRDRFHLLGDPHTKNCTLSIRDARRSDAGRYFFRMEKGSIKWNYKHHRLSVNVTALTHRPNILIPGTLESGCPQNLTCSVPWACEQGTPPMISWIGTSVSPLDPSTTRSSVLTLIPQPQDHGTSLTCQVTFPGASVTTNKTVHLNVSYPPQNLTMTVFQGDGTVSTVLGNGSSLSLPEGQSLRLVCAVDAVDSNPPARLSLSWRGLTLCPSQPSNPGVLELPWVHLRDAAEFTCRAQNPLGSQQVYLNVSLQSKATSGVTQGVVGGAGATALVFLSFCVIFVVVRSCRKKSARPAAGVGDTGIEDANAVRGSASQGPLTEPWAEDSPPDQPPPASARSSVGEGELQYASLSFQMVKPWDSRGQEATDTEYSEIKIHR
# Trypanosoma cruzi = assay: Trypanosoma cruzi phosphomannomutase and mannose-1-phosphate guanylyltransferase assay; format: functional; conditions: 10 µM
# [5] = molecular target: T2, Arginase-2, mitochondrial (Homo sapiens) (UniProt P78540); assay: in vitro enzyme assay to detect the production of urea directly proportional to the activity of Arginase II; format: functional; conditions: 33.3 µM; also: in the data most compounds retested in dose-response had high values
# T2 sequence (whole entry): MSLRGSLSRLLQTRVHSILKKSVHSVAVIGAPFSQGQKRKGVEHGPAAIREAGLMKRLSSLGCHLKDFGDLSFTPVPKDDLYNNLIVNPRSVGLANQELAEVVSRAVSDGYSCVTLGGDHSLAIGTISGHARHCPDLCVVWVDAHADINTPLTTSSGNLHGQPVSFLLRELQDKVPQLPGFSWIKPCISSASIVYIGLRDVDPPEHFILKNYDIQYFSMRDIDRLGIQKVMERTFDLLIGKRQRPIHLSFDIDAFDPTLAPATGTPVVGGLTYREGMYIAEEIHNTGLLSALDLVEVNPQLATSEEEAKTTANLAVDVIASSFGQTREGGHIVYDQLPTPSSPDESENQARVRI
# [6] = molecular target: T3, Proteasome subunit beta (Trypanosoma cruzi) (UniProt O96673); assay: Trypanosoma cruzi proteasome chymotrypsin-like activity (TcProtChymo) assay.; also: in the data most compounds retested in dose-response had high values; format: functional; conditions: 9.37 µM
# T3 sequence (whole entry): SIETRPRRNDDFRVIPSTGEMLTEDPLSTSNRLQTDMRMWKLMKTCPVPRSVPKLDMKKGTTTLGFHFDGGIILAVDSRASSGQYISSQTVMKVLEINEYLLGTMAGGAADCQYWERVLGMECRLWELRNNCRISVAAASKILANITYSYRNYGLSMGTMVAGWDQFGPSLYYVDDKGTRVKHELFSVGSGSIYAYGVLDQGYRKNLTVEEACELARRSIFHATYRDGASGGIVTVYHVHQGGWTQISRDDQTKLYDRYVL
# Homo sapiens = organism: Homo sapiens; assay: To identify inhibition of the IFN signalling (Jak-Stat) pathway via expression of an eGFP reporter gene under the control of an IFN-stimulated response element (ISRE) containing MxA promoter.; format: functional; conditions: 30 µM
# [7] = molecular target: T4, Tyrosyl-tRNA synthetase, putative (Trypanosoma cruzi (strain CL Brener)) (UniProt Q4DSP6); assay: Trypanosoma cruzi tyrosyl tRNA synthetase (TcYRS) _High Tyrosine SOP; format: functional; conditions: 30 µM; also: in the data most compounds retested in dose-response had high values
# T4 sequence (whole entry): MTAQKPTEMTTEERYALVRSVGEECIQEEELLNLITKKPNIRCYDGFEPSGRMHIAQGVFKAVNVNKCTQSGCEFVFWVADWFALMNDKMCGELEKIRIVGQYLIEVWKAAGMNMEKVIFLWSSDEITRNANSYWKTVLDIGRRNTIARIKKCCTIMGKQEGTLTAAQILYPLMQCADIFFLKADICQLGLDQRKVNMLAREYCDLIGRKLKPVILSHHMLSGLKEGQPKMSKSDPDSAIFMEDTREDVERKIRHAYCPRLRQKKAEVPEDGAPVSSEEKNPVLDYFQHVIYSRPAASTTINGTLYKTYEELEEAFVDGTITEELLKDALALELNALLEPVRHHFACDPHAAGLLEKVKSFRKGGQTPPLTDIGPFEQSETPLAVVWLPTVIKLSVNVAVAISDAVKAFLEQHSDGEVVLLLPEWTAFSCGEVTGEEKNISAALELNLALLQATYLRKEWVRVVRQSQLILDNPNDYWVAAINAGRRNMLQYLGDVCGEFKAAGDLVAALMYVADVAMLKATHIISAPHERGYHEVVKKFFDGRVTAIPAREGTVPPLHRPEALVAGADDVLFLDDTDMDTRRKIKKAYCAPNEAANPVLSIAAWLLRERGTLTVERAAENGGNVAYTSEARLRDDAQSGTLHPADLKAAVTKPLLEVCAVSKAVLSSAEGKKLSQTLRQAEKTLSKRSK
# [8] = molecular target: T4, Tyrosyl-tRNA synthetase, putative (Trypanosoma cruzi (strain CL Brener)); assay: Trypanosoma cruzi tyrosyl tRNA synthetase (TcYRS) SOP; format: functional; conditions: 30 µM
# [9] = molecular target: Chromo domain-containing protein 1 (Saccharomyces cerevisiae (strain ATCC 204508 / S288c) (Baker's yeast)) (UniProt P32657); assay: ScCHD-1 Enzyme Inhibition Assay; format: functional; conditions: 30 µM; also: in the data most compounds retested in dose-response had high values
# Chain of Chromo domain-containing protein 1 (Saccharomyces cerevisiae (strain ATCC 204508 / S288c) (Baker's yeast)) (P32657 whole entry, the tested form may be a part): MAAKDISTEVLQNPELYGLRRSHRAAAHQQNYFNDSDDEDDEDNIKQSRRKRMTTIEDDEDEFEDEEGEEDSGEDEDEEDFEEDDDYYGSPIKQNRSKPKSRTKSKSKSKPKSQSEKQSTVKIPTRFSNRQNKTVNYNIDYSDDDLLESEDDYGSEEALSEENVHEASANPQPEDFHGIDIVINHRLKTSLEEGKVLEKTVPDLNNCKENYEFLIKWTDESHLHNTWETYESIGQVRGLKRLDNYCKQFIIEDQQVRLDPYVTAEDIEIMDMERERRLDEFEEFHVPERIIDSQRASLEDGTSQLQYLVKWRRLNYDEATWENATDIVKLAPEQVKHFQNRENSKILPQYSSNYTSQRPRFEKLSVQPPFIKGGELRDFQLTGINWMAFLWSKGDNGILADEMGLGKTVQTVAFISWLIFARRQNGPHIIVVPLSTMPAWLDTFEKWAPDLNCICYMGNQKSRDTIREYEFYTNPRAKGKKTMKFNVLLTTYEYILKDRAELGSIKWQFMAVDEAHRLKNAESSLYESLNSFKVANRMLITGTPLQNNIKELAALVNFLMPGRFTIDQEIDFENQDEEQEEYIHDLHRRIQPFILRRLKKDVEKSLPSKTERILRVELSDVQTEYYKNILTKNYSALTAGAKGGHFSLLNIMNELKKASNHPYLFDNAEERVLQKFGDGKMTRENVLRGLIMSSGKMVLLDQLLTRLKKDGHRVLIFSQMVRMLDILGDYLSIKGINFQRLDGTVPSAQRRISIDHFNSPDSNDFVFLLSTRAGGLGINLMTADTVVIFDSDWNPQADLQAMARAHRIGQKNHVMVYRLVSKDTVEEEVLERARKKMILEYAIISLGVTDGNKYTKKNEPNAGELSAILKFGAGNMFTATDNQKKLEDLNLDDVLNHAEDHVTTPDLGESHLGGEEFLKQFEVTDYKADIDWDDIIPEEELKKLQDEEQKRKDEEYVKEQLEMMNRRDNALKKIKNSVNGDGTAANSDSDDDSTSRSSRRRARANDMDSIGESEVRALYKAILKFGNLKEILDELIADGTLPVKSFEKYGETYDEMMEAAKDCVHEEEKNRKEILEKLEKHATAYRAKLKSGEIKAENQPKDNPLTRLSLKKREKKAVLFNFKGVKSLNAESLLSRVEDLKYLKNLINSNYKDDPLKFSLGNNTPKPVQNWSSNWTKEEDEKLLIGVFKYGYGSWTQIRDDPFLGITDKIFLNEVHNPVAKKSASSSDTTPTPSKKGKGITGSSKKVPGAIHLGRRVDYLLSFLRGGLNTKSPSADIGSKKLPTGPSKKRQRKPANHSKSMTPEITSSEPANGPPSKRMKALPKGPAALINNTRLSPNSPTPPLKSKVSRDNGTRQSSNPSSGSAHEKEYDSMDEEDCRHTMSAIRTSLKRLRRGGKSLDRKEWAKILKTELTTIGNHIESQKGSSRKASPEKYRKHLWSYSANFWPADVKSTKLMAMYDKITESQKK
structure (smiles),measurement,setting,value
COc1cccc(N2CCN(Cc3ccc(NC(C)=O)cc3)CC2=O)c1,Percent Effect,[1],-2.84%
same,Percent Effect,[2],18.1%
same,Percent Effect,[3],-5.61%
same,Percent Effect,[4],20.1%
same,Percent Effect,Trypanosoma cruzi,6.51%
same,Percent Effect,[5],10.2%
same,Percent Effect,[6],11.6%
same,Percent Effect,Homo sapiens,4.1%
same,Percent Effect,[7],4.21%
same,Percent Effect,[8],15.4%
same,Percent Effect,[9],-2.22%
CN(C)CC1CN(Cc2cccc(C(=O)N(C)C)c2)CCO1 (stereo not given),Percent Effect,[1],-4.12%
same,Percent Effect,[2],20.8%
same,Percent Effect,[3],-4.76%
same,Percent Effect,[4],-4.42%
same,Percent Effect,Trypanosoma cruzi,-0.562%
same,Percent Effect,[5],3.56%
same,Percent Effect,[6],14.7%
same,Percent Effect,Homo sapiens,20.8%
same,Percent Effect,[7],10.7%
same,Percent Effect,[8],14.6%
same,Percent Effect,[9],-5.94%
CCS(=O)(=O)c1ccc(N2CCC(NC(C)=O)CC2)cc1,Percent Effect,[1],-5.48%
same,Percent Effect,[2],2.67%
same,Percent Effect,[3],0.562%
same,Percent Effect,[4],-0.234%
same,Percent Effect,Trypanosoma cruzi,-3.21%
same,Percent Effect,[5],-1.04%
same,Percent Effect,[6],14.8%
same,Percent Effect,Homo sapiens,24.6%
same,Percent Effect,[7],2.73%
same,Percent Effect,[8],8.64%
same,Percent Effect,[9],-7.72%
Cc1ncc2c(n1)CN(Cc1noc(C3CC3)n1)CC2,Percent Effect,[1],-6.18%
same,Percent Effect,[2],15.6%
same,Percent Effect,[3],-33.1%
same,Percent Effect,[4],11.6%
same,Percent Effect,Trypanosoma cruzi,5.43%
same,Percent Effect,[5],2.85%
same,Percent Effect,[6],8.11%
same,Percent Effect,Homo sapiens,2.58%
same,Percent Effect,[7],6.8%
same,Percent Effect,[8],19.5%
same,Percent Effect,[9],-13.7%
COCCn1c2c(ccc1=O)CC(NS(C)(=O)=O)CC2 (stereo not given),Percent Effect,[1],-3.49%
same,Percent Effect,[2],13.3%
same,Percent Effect,[3],-2.12%
same,Percent Effect,[4],-9.48%
same,Percent Effect,Trypanosoma cruzi,-7.68%
same,Percent Effect,[5],-1.63%
same,Percent Effect,[6],-1.15%
same,Percent Effect,Homo sapiens,10.7%
same,Percent Effect,[7],0%
same,Percent Effect,[8],3.85%
same,Percent Effect,[9],-4.29%
COCC(=O)N1CCC(c2nc3ccc(N4CCCC4)cn3n2)CC1,Percent Effect,[1],-3.58%
same,Percent Effect,[2],5.48%
same,Percent Effect,[3],-210%
same,Percent Effect,[4],5.8%
same,Percent Effect,Trypanosoma cruzi,-4.96%
same,Percent Effect,[5],1.2%
same,Percent Effect,[6],10%
same,Percent Effect,Homo sapiens,-9.84%
same,Percent Effect,[7],7.29%
same,Percent Effect,[8],11.1%
same,Percent Effect,[9],-3.02%
CN(C)C(=O)Cc1nc(CN2CCOC(Cn3cccn3)C2)cs1 (stereo not given),Percent Effect,[1],1.53%
same,Percent Effect,[2],0%
same,Percent Effect,[3],-0.58%
same,Percent Effect,[4],-0.357%
same,Percent Effect,Trypanosoma cruzi,-1.46%
same,Percent Effect,[5],0%
same,Percent Effect,[6],10.6%
same,Percent Effect,Homo sapiens,-2.04%
same,Percent Effect,[7],0%
same,Percent Effect,[8],0%
same,Percent Effect,[9],1.28%
CS(=O)(=O)NC[C@]12COC[C@H]1CN(CC1CCCC1)C2,Percent Effect,[1],-4.19%
same,Percent Effect,[2],5.41%
same,Percent Effect,[3],8.19%
same,Percent Effect,[4],-4.23%
same,Percent Effect,Trypanosoma cruzi,-4.79%
same,Percent Effect,[5],1.59%
same,Percent Effect,[6],20.1%
same,Percent Effect,Homo sapiens,0.262%
same,Percent Effect,[7],2.16%
same,Percent Effect,[8],7.69%
same,Percent Effect,[9],0.895%
Cc1cc(C(=O)N2CCCC2c2nnc3n2CCCCC3)no1 (stereo not given),Percent Effect,[1],-2.02%
same,Percent Effect,[2],6.94%
same,Percent Effect,[3],-6.41%
same,Percent Effect,[4],-2.93%
same,Percent Effect,Trypanosoma cruzi,0.291%
same,Percent Effect,[5],2.21%
same,Percent Effect,[6],21.1%
same,Percent Effect,Homo sapiens,-18.8%
same,Percent Effect,[7],6.32%
same,Percent Effect,[8],12.8%
same,Percent Effect,[9],-5.42%
CC(O)CN1CCN(C(=O)c2cc3ccccc3[nH]c2=O)CC1 (stereo not given),Percent Effect,[1],-2.78%
same,Percent Effect,[2],2.63%
same,Percent Effect,[3],-2.27%
same,Percent Effect,[4],10.3%
same,Percent Effect,Trypanosoma cruzi,-3.8%
same,Percent Effect,[5],-4.73%
same,Percent Effect,[6],13.1%
same,Percent Effect,Homo sapiens,-25.9%
same,Percent Effect,[7],1.06%
same,Percent Effect,[8],-5.2%
same,Percent Effect,[9],-3.52%
